About 79,000 compounds went through this panel and 15% of them were active in at least one assay; those are over-represented in the sample as a whole. Cut-off read from the data, not from the text of the source: active = growth inhibition above about 70%; inactive = the rest.
What was measured:
[1] = NCI Yeast Anticancer Drug Screen. Data for the rad50 strain (AID 155);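 note: 0% = growth of vehicle-only cultures of the same strain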; conditions: S. cerevisiae rad50 strain growth inhibition; at 50.0 µM; active compounds read high
How it was run: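 DNA repair mutant yeast, compound exposure, growth read-out; inhibition is taken relative to vehicle.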

[2] = NCI Yeast Anticancer Drug Screen. Data for the mec2-1 strain (AID 157); conditions: S. cerevisiae mec2-1 strain, at 50.0 µM, active compounds read high
How it was run: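 Readout is yeast growth inhibition, normalised to vehicle-treated controls, in the mec2-1 strain exposed to compound.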

[3] = NCI Yeast Anticancer Drug Screen. Data for the sgs1 mgt1 strain (AID 161);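 note: 0% = growth of cultures given vehicle only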; conditions: S. cerevisiae sgs1 mgt1 strain, at 50.0 µM, active compounds read high
How it was run: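 This yeast growth screen uses a strain with defined DNA-repair lesions; compound-treated growth is compared with vehicle-treated growth.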

[4] = NCI Yeast Anticancer Drug Screen. Data for the cln2 rad14 strain (AID 165);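 note: 0% = growth equal to vehicle treated cultures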; conditions: S. cerevisiae cln2 rad14 strain, at 50.0 µM, active compounds read high
How it was run: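 Relative to vehicle controls, growth inhibition of compound-treated cln2 rad14 yeast was recorded.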

[5] = NCI Yeast Anticancer Drug Screen. Data for the bub3 strain (AID 167); conditions: S. cerevisiae bub3 mutant strain, at 50.0 µM, active compounds read high
How it was run: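 In this screen, a yeast mutant lacking normal mitotic checkpoint function is challenged with compound. Relative growth versus vehicle gives the inhibition value.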

[6] = NCI Yeast Anticancer Drug Screen. Data for the mlh1 rad18 strain (AID 175); conditions: S. cerevisiae mlh1 rad18 strain growth inhibition; at 50.0 µM; active compounds read high
How it was run: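 Test agents were incubated with a yeast strain of defined genotype (DNA damage repair defect). Inhibition of growth was derived by comparison with vehicle-exposed cultures.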

Measured: growth inhibition

CCCCCCCCCCCCCCCCOc1ccc(OCCCCCCCCCCCCCCC)cc1
inactive: [1] 42.2% | [2] -8.2% | [3] 31.6% | [4] -24.7% | [5] 5.35% | [6] -1.1%

c1ccc(SCCC(Sc2ccccc2)Sc2ccccc2)cc1
inactive: [1] -3.45% | [2] 5% | [3] -3.75% | [4] -13.8% | [5] -1.6% | [6] 3.65%

COc1cc(/C=C\C(=O)c2cccc([N+](=O)[O-])c2)cc(OC)c1OC
inactive: [1] 20.4% | [2] 30.1% | [3] 13.9% | [4] 12.5% | [5] 29.1% | [6] 20.7%

CCCN(CCCCC(NC(C)=O)C(=O)NCc1ccccc1)C(=O)NC (configuration not stated)
inactive: [1] -26.9% | [2] -27.8% | [3] -13.1% | [4] 17.9% | [5] -18.9% | [6] -14.5%

C[Si](C)(C)O/C=C1\CCCCC1=O
inactive: [1] 5.65% | [2] 8.4% | [3] 2.5% | [4] 14.8% | [5] 2.8% | [6] -23.6%

C#CCN(N=O)C(=O)NC(CCCCNC(=O)OCc1ccccc1)C(=O)OCc1ccccc1 (configuration not stated)
inactive: [1] -8.65% | [2] -25.4% | [3] -7.75% | [4] -2.35% | [5] 14.2% | [6] 0.6%

O=[N+]([O-])c1ccc(/C=C/c2cc(N(CCO)CCO)c3ccccc3n2)cc1
inactive: [1] 8.35% | [2] -1.05% | [3] -31.2% | [4] -11.1% | [5] -0.4% | [6] -2.95%

CC(=O)NC(C)c1ccc(N=NN2CCCC2)cc1 (configuration not stated)
inactive: [1] 19.6% | [2] -6% | [3] 20% | [4] 19.9% | [5] 25.3% | [6] -30.5%

Nc1ccccc1N=Cc1c(O)c2ccccc2oc1=O
inactive: [1] -8.55% | [2] -11% | [3] 2.7% | [4] 4.05% | [5] 4.25% | [6] 8.2%

O=C(Nc1ccccc1Cl)Oc1ccc(C(=O)c2ccccc2)cc1
inactive: [1] -0.3% | [2] -13.3% | [3] 30.2% | [4] 19.9% | [5] 16.9% | [6] 13.2%

Cc1cc2nnn(-c3ncccc3[N+](=O)[O-])c2cc1C
inactive: [1] 5% | [2] 5.85% | [3] -5.2% | [4] 17.8% | [5] 9.8% | [6] 19.4%

O=C(O)C(c1ccc(-c2ccccc2)cc1)C1CCCCC1 (configuration not stated)
inactive: [1] 47.9% | [2] 26.4% | [3] 50.2% | [4] 3.35% | [5] 45% | [6] 40.5%

Cc1cc([N+](=O)[O-])c(C)c(Br)c1C
inactive: [1] -8.45% | [2] -20.2% | [3] -37.7% | [4] 4.65% | [5] -38.5% | [6] -0.85%

CSc1cc2c(cc1[N+](=O)[O-])C(=O)c1cc(F)ccc1-2
inactive: [1] 8.7% | [2] 18.1% | [3] 4.45% | [4] -5.5% | [5] 3.15% | [6] 5%

NC(N)=NC(N)=NCc1ccccc1
inactive: [1] 5.45% | [2] -2.45% | [3] 4.3% | [4] 12.7% | [5] 1.85% | [6] 0.85%

CCc1nc(N)nc(N)c1-c1ccc(OC)c([N+](=O)[O-])c1
inactive: [1] 3.25% | [2] -14.7% | [3] -27.2% | [4] 24.9% | [5] -21.4% | [6] 7.9%

CCOC(=O)c1ccc(-n2cnc(-c3ccc([N+](=O)[O-])cc3)c2)cc1
inactive: [1] -4.55% | [2] -7.2% | [3] -8.8% | [4] -7.15% | [5] -1.15% | [6] -16.2%

CCCN/C=C1\CC(=O)N(C)C1=O
inactive: [1] 5.15% | [2] 8.45% | [3] 2.5% | [4] -33.7% | [5] 6.4% | [6] 11.2%

CCOC(=O)C(C)c1nc2cc(N3CCOCC3)c(F)cc2[nH]c1=O (configuration not stated)
inactive: [1] 24.6% | [2] -7.55% | [3] 11.7% | [4] 28.6% | [5] 5.7% | [6] 4.95%

CCCCCCC1(/C=C\c2ccccc2Cl)OCCO1
inactive: [1] 37.6% | [2] 31.5% | [3] 37.5% | [4] -9.6% | [5] 16.9% | [6] 23.3%

COc1ccc(C(=O)C[C@H]2CCC[C@@H](CC(=O)c3ccc(OC)cc3)N2C)cc1
inactive: [1] 14.4% | [2] 5.05% | [3] 5.05% | [4] 12% | [5] 0.25% | [6] 8.1%

COC(=O)c1ccccc1CC1Cc2c(C)ccc(C)c2C1=O (configuration not stated)
inactive: [1] -3.9% | [2] 3.1% | [3] 0.15% | [4] 3.45% | [5] 0.55% | [6] 17.8%

Cn1c(=O)c2c(nc(Cc3ccccc3)n2CC(=O)O)n(C)c1=O
inactive: [1] 0.3% | [2] -18.1% | [3] -30.8% | [4] -6.95% | [5] -32.1% | [6] -18.9%

CC(=O)[C@H]1CC[C@H]2[C@@H]3CC=C4C=CCC[C@]4(C)[C@H]3CC[C@]12C
inactive: [1] -6.3% | [2] 1% | [3] -3.55% | [4] -58.5% | [5] 8.4% | [6] 6.7%

CN1CCCCCC1
inactive: [1] -8.05% | [2] -8.45% | [3] 5.95% | [4] -4.95% | [5] -10.9% | [6] -0.85%

NC1=NC(c2ccc(Cl)cc2)N(c2ccc(S(N)(=O)=O)cc2)C(N)=N1 (configuration not stated)
inactive: [1] 9.05% | [2] -4.35% | [3] -24.5% | [4] -21.9% | [5] -11.3% | [6] 21.6%

Cc1c(NC(=O)Nc2c(Cl)cccc2Cl)c(=O)n(-c2ccccc2)n1C
inactive: [1] -42.8% | [2] -36.3% | [3] -15.5% | [4] -10.2% | [5] -29.9% | [6] -39.9%

CC(=O)Nc1ccc2cc(-c3ccc(Cl)cc3)c3nnnn3c2n1
inactive: [1] 14.3% | [2] 4.85% | [3] 25.8% | [4] -53.1% | [5] 0.9% | [6] 17.8%

O=C1/C(=C/C=C/c2ccccc2)CCC1CNc1ccc(Br)cc1 (configuration not stated)
inactive: [1] -20.2% | [2] -11.7% | [3] -17.8% | [4] 16.9% | [5] -15.4% | [6] 9.5%

CC1CCC(C(C)C)=C(C2CCCCC2)C1 (configuration not stated)
inactive: [1] -2.15% | [2] 1.65% | [3] -3.65% | [4] -7.05% | [5] -9.8% | [6] 6.65%

CC(=O)Nc1c(C)cc(C)cc1[N+](=O)[O-]
inactive: [1] 8.05% | [2] 7.15% | [3] -12.9% | [4] 2.65% | [5] 6.4% | [6] 22.1%

CCCCc1ccc(NC(=O)c2cccnc2)cc1
inactive: [1] 3% | [2] 14.4% | [3] 36.5% | [4] 15.2% | [5] -3.4% | [6] 27.6%

C(=NCCSSCCN=Cc1ccccc1)c1ccccc1
inactive: [1] 12.1% | [2] 10.3% | [3] 18.6% | [4] 10.1% | [5] -12.1% | [6] 21.6%

CN(C)CCCNC(=O)/C=C\C(=O)O
inactive: [1] 5.8% | [2] 3.9% | [3] 0.15% | [4] -4.9% | [5] 2.6% | [6] -6.15%

CC(=O)NC(c1ccccc1)c1c(O)ccc2ccccc12 (configuration not stated)
inactive: [1] 26.6% | [2] -2.8% | [3] 10.8% | [4] -33.2% | [5] -2.5% | [6] -5.25%

CCN(CC)C(=O)COc1ccc(Cl)cc1
inactive: [1] 2.05% | [2] -7.75% | [3] -5.55% | [4] -41.7% | [5] -26.6% | [6] -20.7%

Nc1c(N2CCCCC2)c(=O)nc2[nH]/c(=C\c3ccco3)c(=O)n12
inactive: [1] 5.45% | [2] -26.1% | [3] 10.9% | [4] -21.4% | [5] 8.8% | [6] -7.6%

O=c1nnc(O)c2ccn(O)cc1-2
inactive: [1] -34.6% | [2] -19% | [3] 1.65% | [4] -40.1% | [5] -8.95% | [6] -7.4%

CCCCCCCCCCCCCCCCOc1ccc(OC)cc1C(=O)NNC(=S)SC
inactive: [1] 14.7% | [2] -0.1% | [3] 24.6% | [4] 8.55% | [5] 34% | [6] 21.2%

CCCNC(=S)N/N=C\C(C)=N\Nc1ccc(Cl)cc1
inactive: [1] 31.4% | [2] 16.2% | [3] 3.15% | [4] 36% | [5] 7.5% | [6] 17.2%

Nc1ccc(N)c(N)c1
inactive: [1] 26.3% | [2] 53.1% | [3] 31.4% | [4] -31.2% | [5] -4.9% | [6] 6.8%

COc1ccc(C2=NCCO2)cc1N
inactive: [1] 3.6% | [2] 0.45% | [3] -13.7% | [4] -5.5% | [5] 4.35% | [6] 11.4%
